Laboratory results published in PubChem BioAssay AID1671187 (National Center for Advancing Translational Sciences (NCATS), 2021).
The other results are listed elsewhere or left out. Inconclusive results are not listed. Calls of active or inactive are those of the source. Calls come from the whole dose curve; as a rule, active = well fitted inhibition curve with a large enough effect; inconclusive = small, poorly fitted or top-dose-only effect; inactive = flat fitted curve, though single readings scatter.

These compounds were tested against Alanine aminotransferase 2 (Homo sapiens) (UniProt Q8TD30) (assay: Confirmatory qHTS assay for inhibitors of Glutamate pyruvate transaminase 2 (GPT2)). Conditions: GPT2 enzyme, coupled Amplex Red pyruvate fluorescence.
Chain of Alanine aminotransferase 2 (Homo sapiens) (Q8TD30 whole entry, looked up): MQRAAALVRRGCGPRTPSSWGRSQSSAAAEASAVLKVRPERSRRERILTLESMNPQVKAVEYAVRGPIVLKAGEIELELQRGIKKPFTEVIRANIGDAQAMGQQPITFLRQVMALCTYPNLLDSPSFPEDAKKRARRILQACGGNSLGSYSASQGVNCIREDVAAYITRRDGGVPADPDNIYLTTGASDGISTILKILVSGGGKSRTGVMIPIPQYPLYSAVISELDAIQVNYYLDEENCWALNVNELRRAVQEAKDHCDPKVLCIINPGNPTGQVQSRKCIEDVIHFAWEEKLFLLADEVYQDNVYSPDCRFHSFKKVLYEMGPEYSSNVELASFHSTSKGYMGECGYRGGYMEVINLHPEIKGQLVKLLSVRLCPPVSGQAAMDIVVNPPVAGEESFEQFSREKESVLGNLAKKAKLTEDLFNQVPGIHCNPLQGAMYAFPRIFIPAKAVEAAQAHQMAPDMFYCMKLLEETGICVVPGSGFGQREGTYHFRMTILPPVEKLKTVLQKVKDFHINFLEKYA
Description: Assay Provider: Zhenghe John Wang Ph.D. Case Western Reserve University, Cleveland OH Glutamate pyruvate transaminase 2 (GPT2) catalyzes the reversible transamination of glutamate and pyruvate to provide a-ketoglutarate and alanine. We have optimized an assay for GPT2 enzymatic activity that couples pyruvate formation to detection of fluorescence using an established pyruvate oxidase/horseradish peroxidase / Amplex Red system. Screening conditions were 250uM a-KG, 2mM L-alanine, and 0.006 ng/uL GPT2 in 4 uL of solution; 2 uL of Amplex reaction mix (outlined below) were added so that final concentrations of Amplex reagents in 6 uL were 0.2mM ThPP, 0.2U/mL PO, 1 U/mL HRP, and 15 uM Amplex.
NOTE: The volume of GPT2 in the system depended on the activity of it. The activity could be different in every batch. Batch testing the GPT2 activity was done prior to the assay. Full plate assay with automation as the following protocol: 1. Dispense 2ul of GPT2 enzyme (0.012 ng/ul) into columns 3-48, 2ul of GPT2 buffer (ddH2O with 110mM KCl, 10mM NaCl, 2mM MgCl2, 20mM HEPEs, 0.01% tween-20, 0.1% BSA, 5mM DTT ) into columns 1-2 as a positive control. 2. […] Read at Tecan: Excitation filter 560(10) nm, Emission filter 590 (10) nm Reagents preparation: 1. […]
With `CN1CCOc2c(C(=O)NCCN3CCNC3=O)cc(Nc3cccnc3)cc21` the Potency was 4.98 µM (active). In the case of `CNC(=O)c1ccccc1Nc1nc(Nc2ccc(N3CCOCC3)cc2OC)ncc1Cl`, the Potency is reported as 1.72 µM (active).
